# KB-3-1 tox = kills parental KB-3-1 adenocarcinoma cells; KB-3-1 viability, CellTiter-Glo ATP luminescence, 72 h; Potency, µM (top dose mostly 46.1 µM), most hits filed as cytotoxic; 400,000 tested, 1.4% active; AID 1347075; also: % is scaled to controls: 0 for no effect and ±100 for the full control effect; nearly all actives have a fitted effect of over 60% in size
#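 Cytotoxicity in the drug-sensitive parental line KB-3-1 was scored as loss of CellTiter-Glo luminescence following 72 h incubation with compound. Values come from curve fitting of normalized concentration-response data.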
# HT1080 IDH1KD tx = toxicity to HT-1080 IDH1 knockdown cells (counter line). AID 686971. Potency, µM (top dose mostly 46.1 µM), inactives show top-dose activity, negative = toxicity, hits mostly cytotoxic. HT-1080 IDH1 knockdown viability, ATP luminescence, 48 h. 360,000 tested, 2% active;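 also: 0% = DMSO wells and -100% = cell-free medium wells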
#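 Cytotoxicity counter-line: IDH1KD HT-1080, 48 h, CellTiter-Glo. Curves classed by r2, magnitude and activity.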
# HT1080NT lethal = kills 2HG-producing HT-1080-NT fibrosarcoma cells. HT-1080-NT fibrosarcoma viability, CellTiter-Glo ATP luminescence, 48 h. Potency, µM (top dose mostly 46.1 µM), for inactives: top-dose activity, negative = less viability, most hits filed as cytotoxic. 360,000 tested, 1.6% active. AID 686970;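 also: NT is the 2HG producing partner of a matched IDH1 knockdown line; 0% = DMSO-treated cells and -100% = media-only wells without cells; nearly all actives have a fitted effect of over 55% in size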
#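 Compounds were tested in concentration-response format on HT-1080-NT cells for 48 hours at 37 degrees C. Cell viability came from CellTiter-Glo luminescence; curves were classified by r2, response magnitude and activity.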
# SW480 rereplic = inducers of DNA re-replication in SW480 colon cancer cells; AID 624297; 340,000 tested, 1.8% active; SW480 DNA re-replication, Hoechst DNA content imaging, 48 h; Potency, µM (doses to about 46.1 µM), for the others: at the highest dose re-replication activation, actives largely listed as activators; also: % of control where 0% means no effect; nearly all actives have a fitted effect of over 55% in size
#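 Per well, 250 cells were exposed to pinned compound for 48 hr. Nuclear DNA was visualised with Hoechst (40 min, 37 C) and total object intensity recorded by fluorescence scanning.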
# MCF10A rerep = induces DNA re-replication in MCF 10a normal breast cells; MCF 10A DNA re-replication, Hoechst nuclear intensity, 48 h; Potency, µM (top dose mostly 46.1 µM), without a hit: top-dose activity, positive = re-replication, hits mostly activators; 350,000 tested, 2.9% active; also: % of control where 0% means no effect; nearly all actives have a fitted effect of over 50% in size
# KB-V1 cytotox = kills drug-selected multidrug resistant KB-V1 cells; KB-V1 MDR cells viability, CellTiter-Glo, 72 h; Potency, µM (titrated, usually from 46.1 µM), hits mostly cytotoxic; 400,000 tested, 3.4% active; AID 1347076; also: % is scaled to controls: 0 for no effect and ±100 for the full control effect; nearly all actives have a fitted effect of over 60% in size
#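 KB-V1 cells (P-gp-expressing MDR subline of KB-3-1) in phenol-red-free DMEM with 10% FBS were exposed to library compounds over a concentration series for 72 h at 37 degrees C. Viability read by CellTiter-Glo luminescence; concentration-effect curves fitted after normalization.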
# * hit, by the source's call; i = inactive; ? = inconclusive; nt = not tested or not shown; ! = repeats disagree. An excerpt weighted towards active compounds, which were near 7.9% of everything screened. Calls follow the shape of the dose curve; as a rule, active = well fitted curve in the direction sought with a large enough effect; inconclusive = small, poorly fitted or top-dose-only effect, or another doubt; inactive = no such curve, though single readings can be large; an effect the other way counts as inactive or inconclusive. Potency is read from the fitted curve at half-maximal effect.
SMILES,KB-3-1 tox,HT1080 IDH1KD tx,HT1080NT lethal,SW480 rereplic,MCF10A rerep,KB-V1 cytotox
CC(=NNC(=S)N1CC2CCC(CC2)C1)c1ccncn1,?,?,16µM*,?,45%,i
Cn1nnnc1SCc1ccc(C(=O)Nc2nccs2)cc1,i,1%,?,-3%,?,i
COc1ccc(NC(=O)CC2C(=O)N(c3ccc(OC)cc3)C(=O)N2CCc2cccs2)cc1 (centres undefined),i,8%,0%,0%,8%,15µM*
CCc1nc2ccc(C(=O)NCCc3ccccn3)cn2c1N(C)Cc1ccc(N(C)C)cc1,i,4%,19%,nt,nt,i
CC(=O)N1CCc2cc(Br)cc(S(=O)(=O)CCC(=O)Nc3ccc(C)cc3Cl)c21,i,nt,nt,nt,nt,i
N#C/C(=C\c1cn(CCOc2ccccc2)c2ccccc12)C(=O)NCC1CCCO1 (centres undefined),i,-16%,-2%,?,19%,6.5µM*
CCc1ccc2oc(-c3ccc(C)c(NC(=O)COc4ccc(Cl)cc4)c3)nc2c1,i,nt,nt,nt,nt,i
CCCn1c(SCC(=O)Nc2nnc(-c3ccccc3)s2)nnc1-c1ccccn1,i,17%,17%,0%,18µM*,i
O=C(C1CCC(Cn2c(=S)[nH]c3ccccc3c2=O)CC1)N1CCOCC1 (centres undefined),?,8%,-2%,-7%,-1%,23µM*
CC1CCN(CCCOc2ccc(Cl)cc2Br)CC1,i,23µM*,?,-1%,1%,i
COc1cccc2c1C(=O)c1c(O)c3c(c(O)c1C2=O)C[C@@](O)(C(=O)CO)C[C@@H]3OC1CC(N)C(O)C(C)O1 (some centres undefined),?,4.6µM*,?,-10%,?,nt
CCn1c(=NC(=O)c2ccc(S(=O)(=O)N3CCCC3)cc2)sc2cc(Br)ccc21,i,nt,nt,nt,nt,i
CC(=O)Nc1ccc2nc3c(=O)n(C)c(=O)n(C)c3nc2c1C,i,nt,nt,nt,nt,i
COc1cccc(C(=O)Cn2c(=N)n(C)c3ccccc32)c1,10µM*,?,?,0%,6%,i
O=C(C=Cc1ccc2c(c1)OCO2)C=Cc1ccc2c(c1)OCO2,i,11%,7%,nt,nt,?
CC1CCN(CCCCOc2ccc(Br)cc2)CC1,i,-12%,-7%,2%,?,i
c1ccc(C2=NNC(=NCc3ccc4c(c3)OCO4)SC2)cc1,i,2%,0%,8%,16%,23µM*
Cc1ccc(Cl)cc1NC(=O)CCc1c(C)nc2c3cccnc3nn2c1C,i,nt,nt,nt,nt,i
O=C(COc1ccccc1)N/N=C/c1ccc([N+](=O)[O-])o1,15µM*,?,?,-2%,9%,i
Cc1cccc(Cn2c(C)c(CNC3CCCCCC3)c(C(=O)O)c2C)c1,i,nt,nt,nt,nt,?
COC(=O)Cn1ccc(N(C)C)c(C#N)c1=O,i,2%,15%,6.5µM*,9.2µM*,i
COc1ccc(Cl)cc1NC(=O)CNC(c1ccccc1)c1ccccc1,?,-9%,-28%,?,?,15µM*
O=C(O)CN1C(=O)C2C3CCC(C3)C2C1=O (centres undefined),?,-2%,5%,nt,nt,i
Cn1c(NN)nc2sc3c(c2c1=O)CC(C)(C)OC3,i,13µM*,?,0%,-3%,i
Cc1ccc(C(=O)C2CCN(CC(=O)Nc3nc(C)cs3)CC2)cc1,i,1%,0%,-2%,3%,21µM*

# Screening results deposited in PubChem by National Center for Advancing Translational Sciences (NCATS).
